Results filed as inconclusive are left out. The source holds several records for some structures; these can differ, active in one and inactive in another. Active and inactive are the calls of the source. Calls come from the whole dose curve; as a rule, active = well fitted inhibition curve with a large enough effect; inconclusive = small, poorly fitted or top-dose-only effect; inactive = flat fitted curve, though single readings scatter.
% is set by controls: 0 for no effect and ±100 for the full control effect.

A short description of this assay: Drug repurposing screens with cells derived from glioblastoma tumor samples (AID 1345199). Note: nearly all actives have a fitted effect of over 40% in size. To be noted: GBM patient neurospheres viability, ATP luminescence, 48 h; at 45.9 µM (top of the series); tumour line B. The procedure, abridged: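 Primary testing used CD133+ neurospheres from four GBM patients, seven concentrations, 48 h exposure and ATP-based viability; confirmation added three slower-growing patient lines.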
For the compound `CN1C(=O)[C@@H](NC(=O)c2cc3ccccc3[nH]2)N=C(c2ccccc2)c2ccccc21`, the activity, negative = cell killing was 8.15% (inactive).
Next, `C=CC[C@]1(O)CC[C@H]2[C@@H]3CCC4=CC(=O)CCC4=C3C=C[C@@]21C`: -12.5% (inactive); `COc1cc(CC(C)N)c(OC)cc1Br` (stereo not given): -9.73% (inactive).
Under `CNC(=O)NC(O)C(Cl)(Cl)Cl` (stereo not given) stands -2.48% (inactive).
Under `O=C(NC(=O)c1c(F)cccc1F)Nc1cc(Cl)c(OC(F)(F)C(F)C(F)(F)F)cc1Cl` (stereo not given) stands -8.74% (inactive).
`CN1CCc2cc(Cl)c(O)cc2[C@H]2c3ccccc3CC[C@@H]21`: the activity, negative = cell killing was -22.7% (inactive).
Under `CCCC(C)C1(CC)C(=O)N=C(S)NC1=O` (stereo not given) stands -11.2% (inactive).
Next, `CC[C@]1(O)CC[C@H]2[C@@H]3CCC4=CCCC[C@@H]4[C@H]3CC[C@@]21C`: -25.8% (inactive).
Under `CCC1(CC)C(=O)NC(=O)NC1=O` stands 3.52% (inactive).
Take `N#Cc1nn(-c2c(Cl)cc(C(F)(F)F)cc2Cl)c(N)c1S(=O)C(F)(F)F` (stereo not given): the activity, negative = cell killing was -25.5% (inactive).
Next, `O=C(N[C@@H]1N=C(c2ccccc2F)c2cccc3c2N(CC3)C1=O)c1cc2ccccc2[nH]1`: -3.52% (inactive); `Cc1c(Cl)c(=O)oc2cc(OP(=O)(OCCCl)OCCCl)ccc12`: -10.4% (inactive).
Next, `C[C@H](N)[C@H](O)c1ccc(O)c(O)c1`: -8.55% (inactive); `C=CCOC(Cn1ccnc1)c1ccc(Cl)cc1Cl` (stereo not given): -23.6% (inactive); `CCN(CC)Cc1nccn1-c1ccc([N+](=O)[O-])cc1C(=O)c1ccccc1Cl`: -21% (inactive).

The values are drawn from PubChem BioAssay (NCATS).
